The list is not random: actives were taken first. Their share in the collection is about 8.1%.
KB-3-1 cytotox: KB-3-1 parental cell cytotoxicity. KB-3-1 viability, CellTiter-Glo ATP luminescence, 72 h. Potency, µM (highest dose often 46.1 µM), most hits filed as cytotoxic. hit rate 1.4% among 400,000. AID 1347075; note: nearly all actives have a fitted effect of over 60% in size
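Cytotoxicity in the drug-sensitive parental line KB-3-1 was scored as loss of CellTiter-Glo luminescence following 72 h incubation with compound. Values come from curve fitting of normalized concentration-response data.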
MCF10A rereplic: induces DNA re-replication in MCF 10a normal breast cells; AID 624296; MCF 10A DNA re-replication, Hoechst nuclear intensity, 48 h; hit rate 2.9% among 350,000; Potency, µM (titrated, usually from 46.1 µM), most hits filed as activators; note: nearly all actives have a fitted effect of over 50% in size
KB-V1 cytotox: kills drug-selected multidrug resistant KB-V1 cells; KB-V1 MDR cells viability, CellTiter-Glo, 72 h; Potency, µM (series often up to 46.1 µM), hits mostly cytotoxic; hit rate 3.4% among 400,000; note: nearly all actives have a fitted effect of over 60% in size
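KB-V1 MDR subline cells in DMEM (phenol-red free, 10% FBS) exposed to compounds in qHTS concentration series for 72 h at 37 degrees C. Viability read by CellTiter-Glo luminescence; concentration-effect curves fitted after normalization and correction.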
SW480 rereplic: induces DNA re-replication in SW480 colon adenocarcinoma cells | AID 624297 | SW480 DNA re-replication, Hoechst DNA content imaging, 48 h | hit rate 1.8% among 340,000 | Potency, µM (doses to about 46.1 µM), actives largely listed as activators; note: nearly all actives have a fitted effect of over 55% in size
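Image-based read-out: total Hoechst fluorescence of nuclei (405 nm excitation, 500-530 nm emission), with hits raising the fraction of high-intensity nuclei. SW480 colon cells incubated 48 hr with compounds at 37 C.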
ELG1 DNA repair: ELG1-dependent DNA repair inhibition. HEK293T ELG1-luciferase reporter, luminescence, 16 h; DNA damage induced by 5-fluorouridine. Potency, µM (titrated, usually from 46.1 µM), usual class: inhibitors. hit rate 2.3% among 330,000. AID 504467; note: nearly all actives have a fitted effect of over 55% in size
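5-Fluorouridine DNA damage + compound/DMSO, 2,000 cells/well, 16 h, 37 °C/5% CO2. ONE-Glo, 30 min RT, luminescence. Readout = decrease in reporter signal.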
Each line names hits and unclear results; the compound was inactive in the other large screens. Calls come from the whole dose curve; as a rule, active = well fitted curve in the direction sought with a large enough effect; inconclusive = small, poorly fitted or top-dose-only effect, or another doubt; inactive = no such curve, though single readings can be large; an effect the other way counts as inactive or inconclusive.

Cc1ccc(S(=O)(=O)N2CCOCC2)cc1C(=O)NC1CCCC(C)C1C (stereo not given)	none
CC(C)Nc1nnc(SCC(=O)c2c(N)n(Cc3ccccc3)c(=O)n(C)c2=O)s1	ELG1 DNA repair 18µM
COc1ccccc1/C=C\C(=O)NCC(=O)N/N=C/c1ccc(O)cc1O	MCF10A rereplic inconclusive, ELG1 DNA repair 23µM
COc1c(C)cc(Br)cc1C(=O)Nc1ccc(Cc2ccncc2)cc1	MCF10A rereplic 16µM, SW480 rereplic inconclusive, ELG1 DNA repair inconclusive
CCOc1ccc(Cl)cc1S(=O)(=O)N1CCC(C(=O)NCc2ccco2)CC1	none
COc1ccc(C(=O)Nc2cc(-c3ccccc3)nn2-c2ccccc2F)cc1	MCF10A rereplic inconclusive, ELG1 DNA repair inconclusive
CC1Cc2ccccc2N1C(=O)C1CCCN(S(=O)(=O)c2cccc3cccnc23)C1 (stereo not given)	KB-3-1 cytotox inconclusive, KB-V1 cytotox inconclusive, SW480 rereplic inconclusive, ELG1 DNA repair 21µM
COc1cc(-c2nnc(NC(=O)c3ccc(S(=O)(=O)N4CCOCC4)cc3)o2)cc(OC)c1OC	none (no result: KB-3-1 cytotox, MCF10A rereplic, KB-V1 cytotox, SW480 rereplic)
Cc1ccc(CSC2=Nc3ccccc3C3=NC(CCC(=O)NCc4ccco4)C(=O)N23)cc1 (stereo not given)	none
CC1(C)CC(=O)C2=C(C1)N(C1CCCCC1)C(=O)C2(O)C(F)(F)F (stereo not given)	none
O=S(=O)(NCc1nc(-c2ccccc2)no1)c1ccc(F)cc1	KB-V1 cytotox inconclusive
CC(=O)c1ccc(-c2c(C)cc3oc(=O)cc(-c4ccccc4)c3c2C)cc1	ELG1 DNA repair inconclusive
CCC1CCc2sc(C(=O)NCC(c3ccc(OC)cc3)N3CCCC3)cc2C1 (stereo not given)	KB-3-1 cytotox inconclusive, MCF10A rereplic inconclusive, KB-V1 cytotox 9.2µM, SW480 rereplic inconclusive
Cc1cc(NC(=O)c2ccc(Cl)cc2Cl)n(-c2ccccc2)n1	none
CC(=O)c1ccc(NS(=O)(=O)c2cc3[nH]c(=O)c(=O)[nH]c3cc2C)cc1	KB-V1 cytotox inconclusive (no result: MCF10A rereplic, SW480 rereplic, ELG1 DNA repair)
Cc1cc(Br)c(OCC(=O)NN)c2c1CCC2	MCF10A rereplic 15µM, KB-V1 cytotox inconclusive
COc1ccc(CN2C[C@]3(CO)O[C@@H](CO)C[C@@H]3S2(=O)=O)cc1	none
O=C(CCCn1c(=S)[nH]c2cc3c(cc2c1=O)OCO3)N1CCN(c2ncccn2)CC1	KB-3-1 cytotox inconclusive, KB-V1 cytotox inconclusive, ELG1 DNA repair 14.6µM
c1ccc2sc(Nc3nc4cc5c(cc4s3)OCO5)nc2c1	MCF10A rereplic 18µM, SW480 rereplic inconclusive, ELG1 DNA repair inconclusive
CCN(CC)C(=O)c1ccc2nc([C@H]3C[C@H](O)[C@@H](CO)O3)[nH]c2c1	none (no result: MCF10A rereplic, SW480 rereplic, ELG1 DNA repair)
COc1cc(CNC(=O)c2ccc3nc(CCc4ccccc4)oc3c2)cc(OC)c1OC	none (no result: MCF10A rereplic, SW480 rereplic, ELG1 DNA repair)
CC1(C)Oc2ccc(C(=O)N3CCCCC3)cc2N(CC(=O)NCc2ccccc2)C1=O	none
COc1ccc(OCCCC(=O)Nc2ccc3c(c2)OCCO3)cc1	MCF10A rereplic 20.6µM, KB-V1 cytotox inconclusive, ELG1 DNA repair inconclusive
O=C(CN(Cc1ccccc1)S(=O)(=O)c1ccc2c(c1)OCCO2)Nc1ccc2c(c1)OCCO2	MCF10A rereplic inconclusive, KB-V1 cytotox inconclusive, ELG1 DNA repair inconclusive
CCCN(S(=O)(=O)c1ccccc1F)S(=O)(=O)c1ccccc1Br	MCF10A rereplic 21µM, SW480 rereplic inconclusive
Cc1cc(C)n(-c2nc3c(c(=O)[nH]c(=O)n3C)n2CC(O)COc2ccc(Cl)cc2Cl)n1 (stereo not given)	KB-3-1 cytotox 2.06µM, MCF10A rereplic inconclusive, KB-V1 cytotox inconclusive, SW480 rereplic inconclusive
O=C1/C(=C/c2cccc([N+](=O)[O-])c2)CCc2ccccc21	KB-3-1 cytotox inconclusive, MCF10A rereplic inconclusive, KB-V1 cytotox 16µM, SW480 rereplic inconclusive
O=C(NC1CCCCC1)C(c1ccco1)N(Cc1cccs1)C(=O)Cn1nnc2ccccc21 (stereo not given)	KB-V1 cytotox 5.2µM, ELG1 DNA repair inconclusive
COc1cccc(N2CC(O)=C(c3nc4ccccc4s3)C2=N)c1	KB-3-1 cytotox 7.3µM, MCF10A rereplic inconclusive, KB-V1 cytotox 3.3µM, SW480 rereplic 3.7µM, ELG1 DNA repair inconclusive
COc1ccc(OC)c(NC(=O)c2c3c(nc4ccccc24)CCC3)c1	KB-V1 cytotox 6.51µM
Cc1ccc2oc(-c3ccccc3)c(C(=O)O)c(=O)c2c1	MCF10A rereplic inconclusive, ELG1 DNA repair inconclusive
CCOC(=O)c1ccc(NC(=S)Nc2ccc(C)cc2)cc1	ELG1 DNA repair inconclusive
Cc1ccc(-n2nc(C)c(NC(=O)CCl)c2C)cc1C	KB-3-1 cytotox 9.2µM, KB-V1 cytotox 16.4µM, SW480 rereplic inconclusive, ELG1 DNA repair inconclusive
CC(=O)c1ccccc1OCC(=O)Nc1cccc(S(=O)(=O)N2CCCC2)c1	ELG1 DNA repair inconclusive
COC(C(=O)C(O)C(C)O)C1Cc2cc3cc(OC4CC(OC5CC(O)C(O)C(C)O5)C(O)C(C)O4)c(C)c(O)c3c(O)c2C(=O)C1OC1CC(OC2CC(OC3CC(C)(O)C(O)C(C)O3)C(O)C(C)O2)C(O)C(C)O1 (stereo not given)	KB-3-1 cytotox 0.0052µM, MCF10A rereplic inconclusive (no result: ELG1 DNA repair)
COc1cc(C)c(C(C)C)cc1S(=O)(=O)n1cnc(C)c1	KB-3-1 cytotox 5.2µM, MCF10A rereplic inconclusive, KB-V1 cytotox inconclusive, SW480 rereplic 5.2µM
COc1ccc(CNC(=O)C(C)N2CCN(S(=O)(=O)c3ccccc3F)CC2)cc1 (stereo not given)	KB-V1 cytotox 23µM
O=c1c2ccccc2c(C=Nc2ccc(Cl)cn2)c(O)n1-c1cc(Cl)ccc1N1CCOCC1	none
COc1cc([N+](=O)[O-])cc(/C=N/NC(=O)c2ccc(C)nc2)c1O	KB-3-1 cytotox inconclusive, MCF10A rereplic 15µM, KB-V1 cytotox inconclusive (no result: SW480 rereplic)
Cc1cccc(Cn2c(=O)c3c(nc4n3CCN4Cc3ccco3)n(C)c2=O)c1	ELG1 DNA repair 21µM
O=C(/C=C/c1cccs1)Nc1nccs1	MCF10A rereplic inconclusive, ELG1 DNA repair inconclusive
CCOC(=O)c1ccc(NC(=S)NN2CCOCC2)cc1	MCF10A rereplic 23µM, ELG1 DNA repair inconclusive
CC(=O)Nc1ccc(-c2cc(-c3ccccc3)nc(-c3ccccc3)n2)cc1	MCF10A rereplic inconclusive, ELG1 DNA repair inconclusive
Cc1nc2ccc([N+](=O)[O-])cc2nc1C	KB-V1 cytotox inconclusive
CC[n+]1c(/C=C/N(C)c2ccccc2)n(-c2ccccc2)c2ccc(-c3nc4ccccc4s3)cc21	KB-3-1 cytotox 5.8µM, MCF10A rereplic inconclusive, SW480 rereplic 16µM, ELG1 DNA repair 4.1µM
CC1CCN(C(=O)c2ccc(NC3=C(Cl)C(=O)N(Cc4ccccc4)C3=O)cc2)CC1	KB-3-1 cytotox inconclusive, MCF10A rereplic 23µM, SW480 rereplic inconclusive, ELG1 DNA repair 10µM
CC(C)(C)c1ccc(C(=O)NCC(=O)N2CCNC(=O)C2)cc1	none
Cc1cccc(NC(=O)c2cc(Cl)ccc2[N+](=O)[O-])c1	none
Cc1c(C(=O)N2CCN(c3ncccn3)CC2)sc2nc3n(c(=O)c12)CCCC3	KB-V1 cytotox inconclusive (no result: ELG1 DNA repair)
OC(c1ccccc1)(c1nc(-c2cccc(F)c2)cs1)C(F)(F)F (stereo not given)	none (no result: MCF10A rereplic, SW480 rereplic, ELG1 DNA repair)

Bioassay records from PubChem.
